Entries with a potency or affinity are not part of this list. Calls of active or inactive are those of the source.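 The calls were made as follows: active = fitted half-effect concentration IC50 at or below a set limit, with percent of control there 60 or less; inactive = the rest.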

The test deals with Estrogen receptor (Homo sapiens) (UniProt P03372). Nature of the test: blockers of SRC-3 recruitment to ERα – biochemical, ELISA, streptavidin-HRP readout, orthogonal assay, confirmation (AID 1079). Particulars: ELISA ERalpha-biotin SRC-3 binding; series mostly up to 50 µM. In general terms: ELISA stands for enzyme-linked immunosorbent assay.
Chain of Estrogen receptor (Homo sapiens) (P03372 whole entry, looked up): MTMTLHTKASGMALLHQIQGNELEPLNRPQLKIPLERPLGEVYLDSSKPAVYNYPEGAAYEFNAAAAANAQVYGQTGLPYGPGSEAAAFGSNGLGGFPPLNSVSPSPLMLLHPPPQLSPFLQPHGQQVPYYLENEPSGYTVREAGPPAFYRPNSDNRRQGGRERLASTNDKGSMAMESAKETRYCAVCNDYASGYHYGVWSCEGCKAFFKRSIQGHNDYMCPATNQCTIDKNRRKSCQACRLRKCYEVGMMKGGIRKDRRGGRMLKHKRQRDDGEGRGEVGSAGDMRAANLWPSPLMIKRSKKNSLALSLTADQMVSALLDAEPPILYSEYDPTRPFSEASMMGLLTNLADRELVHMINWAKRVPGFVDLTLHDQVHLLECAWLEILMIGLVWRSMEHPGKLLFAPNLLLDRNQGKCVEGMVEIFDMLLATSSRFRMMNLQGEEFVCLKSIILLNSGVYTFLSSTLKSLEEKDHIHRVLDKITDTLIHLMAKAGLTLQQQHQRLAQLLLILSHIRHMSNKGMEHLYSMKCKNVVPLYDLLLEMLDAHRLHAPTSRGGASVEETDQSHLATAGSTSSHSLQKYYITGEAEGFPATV

For `O=C(CCCCCCCn1c(=S)[nH]c2ccccc2c1=O)N1CCN(c2cccc(Cl)c2)CC1`, the outcome was inactive.

For `N#Cc1ccc(N2CCN(C(=O)CCCCCn3c(=S)[nH]c4ccccc4c3=O)CC2)cc1`, the result was inactive.

For the origin of these results see PubChem BioAssay AID1079 (Emory University Molecular Libraries Screening Center, 2008).
